Calls of active or inactive are those of the source.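 Rule for the calls: active = inhibition above 40% at one or more tested concentrations in the dose response counterscreen; inactive = inhibition below 40% at every dose tested.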

The nature of this test: general growth reporter, non-PhoP nmpC promoter – synthesized compounds, set 5, counter-screen for PhoP regulon inhibitor project, late-stage follow-up (AID 463175). As to conditions: S. Typhimurium non-PhoP-regulated nmpC promoter-GFP fluorescence (growth counterscreen), 4 h; series mostly up to 150 µM. In general terms: The purpose of a counterscreen is to sort out artefacts and off-target activity.
Regarding `O=C1C2=C(Nc3ccccc3SC2c2ccc(Cl)cc2)c2ccccc21` (stereo unspecified), the outcome was inactive.
The same measure for `O=C1C2=C(Nc3ccccc3SC2c2cccnc2)c2ccccc21` (stereo unspecified): “inactive”; for `COc1cccc(NC(=O)N2CCCN(Cc3ccccc3F)C2)c1`: “inactive”; for `Clc1ccc(C2Sc3ccccc3N=C3c4ccccc4CC32)cc1` (stereo unspecified): “inactive”.
In the case of `O=C1C2=C(Nc3ccccc3SC2c2cccc(Br)c2)c2ccccc21` (stereo unspecified), the molecule was called inactive.
The same measure for `Cc1ccc(C2Sc3ccccc3N=C3c4ccccc4CC32)cc1` (stereo unspecified): “inactive”.

Values taken from PubChem BioAssay AID463175 (Southern Research Specialized Biocontainment Screening …, 2010).
